An excerpt weighted towards active compounds, which were near 2.9% of everything screened.
DAGLB inh: diacylglycerol lipase beta (human) inhibition. inhibition, % at 5.17 µM. HEK293T DAGLB membrane lysate, EnzChek fluorogenic substrate. 0.059% of 340,000 active. Q8NCG7. AID 504411; in the data active means inhibition above about 34%;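 further: 0% = enzyme with vehicle and 100% = wells lacking enzyme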
Target sequence (Q8NCG7 whole entry, looked up): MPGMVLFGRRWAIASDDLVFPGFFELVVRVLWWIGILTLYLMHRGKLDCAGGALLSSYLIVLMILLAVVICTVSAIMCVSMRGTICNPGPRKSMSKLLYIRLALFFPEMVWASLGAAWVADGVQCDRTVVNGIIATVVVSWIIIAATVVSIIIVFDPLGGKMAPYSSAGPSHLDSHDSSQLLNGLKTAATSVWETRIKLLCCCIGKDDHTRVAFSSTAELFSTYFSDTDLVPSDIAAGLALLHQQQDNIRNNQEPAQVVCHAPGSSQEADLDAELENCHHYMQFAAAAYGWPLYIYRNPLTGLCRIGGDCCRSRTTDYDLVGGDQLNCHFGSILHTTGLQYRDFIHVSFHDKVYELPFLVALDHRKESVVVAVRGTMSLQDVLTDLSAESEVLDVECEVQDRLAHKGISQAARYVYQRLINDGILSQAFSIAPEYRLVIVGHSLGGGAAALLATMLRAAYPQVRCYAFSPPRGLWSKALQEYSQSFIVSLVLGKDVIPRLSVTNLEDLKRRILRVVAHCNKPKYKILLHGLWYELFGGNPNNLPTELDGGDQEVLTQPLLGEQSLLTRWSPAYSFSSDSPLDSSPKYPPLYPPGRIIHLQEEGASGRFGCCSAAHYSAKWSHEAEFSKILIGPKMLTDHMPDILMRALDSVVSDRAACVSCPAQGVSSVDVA
Cardio protect: myocardial damage modulation in H9c2 cells. H9c2 cardiomyocytes, H2O2 injury protection, ATPLite, 2 h. protection from H2O2 cell death, % at 20 µM. 0.63% of 360,000 active. AID 588492;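 active means compounds giving at least 50% protection of heart cells from peroxide-induced death in the single-dose screen, raw or plate-pattern-corrected value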;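 further: 0% = DMSO wells with peroxide and 100% = DMSO wells without peroxide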
sPLA2-III inh: Blocks human group III sPLA2 activity. QFRET BODIPY PC-A2 liposome hydrolysis, fluorescence. inhibition, % at 12.2 µM. 0.56% of 370,000 active;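 active means inhibition above mean plus 3 SD of compounds lying within the high and low control bounds, cut at about 19% in these data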;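 further: 0% = median of test compound wells and 100% = no enzyme DMSO wells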
Rtt109 HAT inh: blocks Candida albicans Rtt109/Vps75 acetyltransferase activity; Q5AAJ8; purified Rtt109/Vps75, ThioGlo CoA-SH fluorescence, 4 h; inhibition, % at 34.9 µM; 0.16% of 330,000 active; AID 540336;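 active means inhibition of at least 50% in every replicate; inconclusive means best replicate reaches 50% inhibition but some replicates fall short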
ABHD5 PLIN5 PPI: blocks binding of human ABHD5 to perilipin-5. Q00G26+Q8WTS1. Split G. princeps luciferase complementation, luminescence, 4 h. inhibition, % at 4 µM. 0.78% of 360,000 active. AID 602281;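 active means inhibition above the mean inhibition across every tested compound plus 3 SD, cut at about 22% in these data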;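 further: 0% = DMSO only wells and the 100% control is not disclosed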
Myeloid diff MLP: promotes myeloid progenitor differentiation | calls only at 10 µM | ER-HoxA9 myeloid progenitors, lysozyme-GFP differentiation, flow cytometry | 1% of 360,000 active;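 active means normalized GFP-positive differentiation at or above the plate's own cutoff, the solvent-only control mean plus 3 SD; inconclusive means no clear call, values can overlap the other calls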;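 further: cells exposed to compound for four days before flow analysis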
Active calls of the source: *.

What do the screens show for `COc1nc(N/N=C/c2cc3c(cc2Br)OCO3)nc(N2CCOCC2)n1`?
DAGLB inh: -3.6; Cardio protect: 53.8*; sPLA2-III inh: 2.6; Rtt109 HAT inh: inconclusive; ABHD5 PLIN5 PPI: -3.0; Myeloid diff MLP: inactive

Results for CCS(=O)(=O)N1N=C(c2cccc(NS(C)(=O)=O)c2)CC1c1ccc(C)cc1 (centres undefined) ?
DAGLB inh: 0.7; Cardio protect: 5.4; sPLA2-III inh: -16.4; Rtt109 HAT inh: 5.5; ABHD5 PLIN5 PPI: 4.5; Myeloid diff MLP: active

What do the screens show for `O=c1[nH]nc(CNc2ccc(C(F)(F)F)cc2)c2ccccc12`?
DAGLB inh: 0.8; Cardio protect: 68.7*; sPLA2-III inh: -4.3; Rtt109 HAT inh: 11.9; ABHD5 PLIN5 PPI: 13.4; Myeloid diff MLP: inactive

Results for CCCCCN(C(=O)CCC(=O)OC(C)C(=O)c1ccc(Cl)cc1)c1c(N)n(CCCC)c(=O)[nH]c1=O (centres undefined) ?
DAGLB inh: 7.2; Cardio protect: 0.0; sPLA2-III inh: -6.6; Rtt109 HAT inh: 12.5; ABHD5 PLIN5 PPI: 6.9; Myeloid diff MLP: inactive

Results for Cc1ccc(CNC(=O)[C@H](C)NC(=O)C2CCN(C(=O)[C@@H](N)CC(C)C)CC2)cc1 ?
DAGLB inh: -2.2; Cardio protect: 1.9; sPLA2-III inh: 19.5*; Rtt109 HAT inh: -6.8; ABHD5 PLIN5 PPI: -3.1; Myeloid diff MLP: inactive

How did CC(C)(C)c1ccc(OCC(=O)Nc2ccc3c4c(cccc24)C(=O)NC3=O)cc1 do in these assays?
DAGLB inh: -0.1; Cardio protect: 59.8*; sPLA2-III inh: -3.8; Rtt109 HAT inh: -3.2; ABHD5 PLIN5 PPI: -2.4; Myeloid diff MLP: active

Results for C=CCOc1c(CCC)cc(CCC)cc1C(N)=O ?
DAGLB inh: -7.4; Cardio protect: -12.5; sPLA2-III inh: 0.8; Rtt109 HAT inh: 9.1; ABHD5 PLIN5 PPI: 0.9; Myeloid diff MLP: inactive

Results for COc1ccc(CCNC(=O)C(=O)c2cn(CC(=O)N3CCCC3)c3ccccc23)cc1 ?
DAGLB inh: -1.2; Cardio protect: -0.3; sPLA2-III inh: -5.5; ABHD5 PLIN5 PPI: -2.6; Myeloid diff MLP: inactive

What do the screens show for `NNC(=S)NCc1ccccc1`?
DAGLB inh: -3.7; Cardio protect: 2.4; sPLA2-III inh: 4.4; Rtt109 HAT inh: 3.4; ABHD5 PLIN5 PPI: 1.4; Myeloid diff MLP: inactive

What do the screens show for `CCCCCCN1C=CC(=C/C=C(\C#N)C(=O)OCC)C=C1`?
DAGLB inh: -119.2; Cardio protect: -1.0; sPLA2-III inh: -41.5; Rtt109 HAT inh: 2.2; ABHD5 PLIN5 PPI: 10.8; Myeloid diff MLP: inactive

How did N#Cc1cccc(NC(=O)c2cc(C3CCCCN3S(=O)(=O)c3cccc4cccnc34)on2)c1 (centres undefined) do in these assays?
Cardio protect: 18.2; sPLA2-III inh: -14.7; ABHD5 PLIN5 PPI: -0.5; Myeloid diff MLP: inactive

What do the screens show for `Cc1cc(NC(=O)c2cnn3c(C(F)(F)F)cc(-c4ccccc4)nc23)no1`?
DAGLB inh: -4.0; Cardio protect: 93.4*; sPLA2-III inh: 4.1; Rtt109 HAT inh: 4.0; ABHD5 PLIN5 PPI: -4.2; Myeloid diff MLP: inactive

How did COc1ccc(S(=O)(=O)N2CCC(n3cnc4ccccc43)CC2)cc1 do in these assays?
DAGLB inh: -0.7; Cardio protect: -3.2; sPLA2-III inh: -2.8; Rtt109 HAT inh: 5.4; ABHD5 PLIN5 PPI: 1.7; Myeloid diff MLP: inconclusive

What do the screens show for `O=C(CN1C(=O)c2ccccc2C1=O)Nc1ccccc1C(=O)NC1CCCCC1`?
DAGLB inh: 0.7; Cardio protect: 2.5; sPLA2-III inh: 8.0; Rtt109 HAT inh: 0.6; ABHD5 PLIN5 PPI: 1.7; Myeloid diff MLP: inactive

Results for NC(Cc1ccc(C(F)(F)F)cc1)c1csc(NC(=O)Nc2ccccc2Oc2ccccc2)n1 (centres undefined) ?
Cardio protect: -23.5; sPLA2-III inh: 7.5; ABHD5 PLIN5 PPI: -10.0; Myeloid diff MLP: active

Results for CCN(CC(=O)Nc1ccccc1C(F)(F)F)C(=O)c1ccc2c(=O)n3c(nc2c1)CCC3 ?
DAGLB inh: -0.5; Cardio protect: 6.8; sPLA2-III inh: 11.1; Rtt109 HAT inh: 4.6; ABHD5 PLIN5 PPI: 6.1; Myeloid diff MLP: active

How did CCN(CC(=O)Nc1ccc(OC)cc1)C(=O)Cc1coc2cc(C)c(C)cc12 do in these assays?
DAGLB inh: -0.9; Cardio protect: 5.2; sPLA2-III inh: -16.9; Rtt109 HAT inh: 11.9; ABHD5 PLIN5 PPI: 2.0; Myeloid diff MLP: inactive

Results for O=C1C=C(N2CCOCC2)c2cccc3cccc1c23 ?
DAGLB inh: -2.7; Cardio protect: 61.2*; sPLA2-III inh: -50.6; ABHD5 PLIN5 PPI: -11.4; Myeloid diff MLP: inactive

Results for CC(=O)Nc1cccc(NC(=O)c2cc(-c3cccnc3)nc3ccc(Cl)cc23)c1 ?
DAGLB inh: 3.6; Cardio protect: 65.3*; sPLA2-III inh: -11.0; Rtt109 HAT inh: -2.8; ABHD5 PLIN5 PPI: 3.9; Myeloid diff MLP: inactive

What do the screens show for `CCOC(=O)C1CCCN(S(=O)(=O)c2ccc3c(c2)N(C)C(=O)CC(=O)N3C)C1` (centres undefined)?
DAGLB inh: 1.2; Cardio protect: -6.8; sPLA2-III inh: 6.9; Rtt109 HAT inh: -0.5; ABHD5 PLIN5 PPI: -8.8; Myeloid diff MLP: active

Results for COc1cc2nc(NCCCN3CCN(C)CC3)n3nc(-c4ccccc4)nc3c2cc1OC ?
DAGLB inh: 1.3; Cardio protect: 30.5; sPLA2-III inh: -14.3; Rtt109 HAT inh: 82.2*; ABHD5 PLIN5 PPI: 7.2; Myeloid diff MLP: inactive

What do the screens show for `CCOc1ccc(C(=O)CCC(=O)N2CCN(c3ccc(O)cc3)CC2)cc1`?
DAGLB inh: -0.2; Cardio protect: -8.7; sPLA2-III inh: 1.9; Rtt109 HAT inh: 7.3; ABHD5 PLIN5 PPI: -3.6; Myeloid diff MLP: active

Results for CCc1ccc(NC(=O)[C@H](C)NC(=O)C2CCN(C(=O)[C@@H](N)CC(C)C)CC2)cc1 ?
DAGLB inh: -1.0; Cardio protect: 0.9; sPLA2-III inh: -0.1; Rtt109 HAT inh: -7.7; ABHD5 PLIN5 PPI: 2.1; Myeloid diff MLP: inactive

Results for CCN(CC)C(=O)CSc1nc2ccccc2c(=O)n1CC ?
DAGLB inh: -0.1; Cardio protect: 13.5; sPLA2-III inh: -0.4; Rtt109 HAT inh: -9.2; ABHD5 PLIN5 PPI: 1.0; Myeloid diff MLP: inactive

Results for CN1CCN(c2ccc(Cl)cc2NC(=O)c2cc(=O)[nH]c3ccccc23)CC1 ?
DAGLB inh: 2.9; Cardio protect: 23.5; sPLA2-III inh: -11.0; Rtt109 HAT inh: 8.6; ABHD5 PLIN5 PPI: 15.2; Myeloid diff MLP: inactive

Results for O=C(c1cc(S(=O)(=O)N2CCCCC2)ccc1N1CCOCC1)N1CCN(Cc2ccccc2)CC1 ?
DAGLB inh: 0.1; Cardio protect: 13.3; sPLA2-III inh: -2.0; Rtt109 HAT inh: 2.5; ABHD5 PLIN5 PPI: 3.4; Myeloid diff MLP: inactive

How did O=C(NNc1ccccn1)C(c1ccccc1)c1ccccc1 do in these assays?
DAGLB inh: -1.8; Cardio protect: 1.7; sPLA2-III inh: 3.7; ABHD5 PLIN5 PPI: -2.4; Myeloid diff MLP: inactive

What do the screens show for `Cc1cc(C)n(CC(C)NCc2cn[nH]c2-c2ccc(C)c(C)c2)n1` (centres undefined)?
DAGLB inh: -6.4; Cardio protect: -2.7; sPLA2-III inh: -12.4; Rtt109 HAT inh: -1.7; ABHD5 PLIN5 PPI: -2.0; Myeloid diff MLP: active
